Hits are enriched below; roughly 1.7% of the tested compounds scored in any of these assays.
RecA splice inh: Mtb RecA intein splicing inhibition; hit rate 0.75% among 290,000; P9WHJ3; inhibition, % (test concentration not listed); cell-free RecA intein splicing, fluorescence; AID 2221; in the data active = inhibition above about 30%;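 also: 0% = vehicle wells and 100% = reference inhibitor control wells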
Target sequence (P9WHJ3 whole entry, looked up, canonical isoform): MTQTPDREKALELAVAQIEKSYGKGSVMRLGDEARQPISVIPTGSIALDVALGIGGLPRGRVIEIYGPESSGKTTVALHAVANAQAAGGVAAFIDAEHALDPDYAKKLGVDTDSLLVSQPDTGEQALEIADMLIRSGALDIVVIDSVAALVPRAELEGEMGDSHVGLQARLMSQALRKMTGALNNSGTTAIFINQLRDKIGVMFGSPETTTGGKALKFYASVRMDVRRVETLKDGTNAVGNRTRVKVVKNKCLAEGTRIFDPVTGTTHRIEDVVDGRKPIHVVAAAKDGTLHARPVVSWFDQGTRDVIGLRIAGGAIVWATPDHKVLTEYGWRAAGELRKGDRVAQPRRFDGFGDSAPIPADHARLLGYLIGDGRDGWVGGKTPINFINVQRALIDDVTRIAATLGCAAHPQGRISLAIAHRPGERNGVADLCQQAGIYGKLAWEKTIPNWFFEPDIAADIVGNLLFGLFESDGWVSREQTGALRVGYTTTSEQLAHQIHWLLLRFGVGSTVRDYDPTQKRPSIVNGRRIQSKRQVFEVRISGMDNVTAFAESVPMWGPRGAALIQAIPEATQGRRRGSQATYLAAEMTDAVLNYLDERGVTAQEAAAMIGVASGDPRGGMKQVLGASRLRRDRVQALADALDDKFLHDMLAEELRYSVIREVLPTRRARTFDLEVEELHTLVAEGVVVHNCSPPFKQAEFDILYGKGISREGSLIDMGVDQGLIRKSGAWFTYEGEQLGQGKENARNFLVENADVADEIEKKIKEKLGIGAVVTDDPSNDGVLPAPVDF
3CLpro inhibitor: SARS-CoV 3CLpro protease inhibition; inhibition, % at 6 µM; P0C6X7; AID 1706; recombinant SARS-CoV 3CLpro, quenched FRET peptide cleavage; hit rate 0.14% among 290,000; in the data active = inhibition above about 12%
CCHF vOTU inh: blocks the CCHF virus ovarian tumor domain protease. CCHFV vOTU protease, Pep-AMC fluorescence. inhibition, % at 11.5 µM. hit rate 0.55% among 370,000; in the data active = inhibition above about 30%; also: 0% = vehicle wells with enzyme and 100% = no enzyme wells
SSB-PriA inh: inhibitors of Klebsiella pneumoniae PriA binding to SSB C-terminal tail; AlphaScreen SSBct-PriA binding, biotinylated peptide; inhibition, % at 33 µM; hit rate 0.6% among 430,000; in the data active = inhibition mostly above about 37%, no sharp cut-off; inactive = mostly below about 20%;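 also: plate controls were negative control peptide for no effect and reference peptide for full effect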
VHR inh abs: blocks human VHR1 dual specificity phosphatase | AID 1654 | inhibition, % at 13.3 µM | P51452 | recombinant VHR phosphatase, pNPP absorbance | hit rate 0.52% among 290,000; in the data active = inhibition above about 50%
The depositor's hits bear a star; x = no result shown; ! = not active in a repeat.

SMILES | RecA splice inh | 3CLpro inhibitor | CCHF vOTU inh | SSB-PriA inh | VHR inh abs
CC(=O)C1=C(C)Nc2ncnn2C1c1cccc(OCc2ccccc2)c1 (centres undefined) | -1.6 | -0.3 | 14.8 | -7.4 | 53.3*
Cc1nc(C)c(C(=O)N(c2ccccc2F)C(C(=O)NCC2CCCO2)c2ccccc2)s1 (centres undefined) | 2.6 | -6.5 | -2.3 | -8.8 | 54.4*
Cc1ccccc1NC(=O)CSc1n[nH]c(-c2ccccn2)n1 | 0.4 | -0.5 | 24.0 | 105.8* | 16.7
O=C(c1ccccn1)N1CCC2(CCc3ccccc3O2)CC1 | x | x | x | -4.0 | x
O=C(CSc1ncc(-c2ccccc2)[nH]1)Nc1nc2ccccc2s1 | x | x | x | 37.0* | x
Oc1ccccc1-c1nc2c3c(-c4ccccc4)c(-c4ccccc4)oc3ncn2n1 | x | x | x | 5.0 | x
O=C(Nc1nnc(C2CCCCC2)s1)c1ccccn1 | x | x | x | 70.5* | x
c1cc2nsnc2cc1-c1csc(N2CCOCC2)n1 | x | x | x | 2.0 | x
O=S(=O)(NCC(c1ccsc1)N1CCc2ccccc2C1)c1cccs1 (centres undefined) | x | x | x | -6.0 | x
CCOc1c(OC(C)=O)ccc(/C=C/c2ccc3cccc(OC(C)=O)c3n2)c1[N+](=O)[O-] | 7.8 | 2.1 | x | 11.4 | 20.2
COc1ccc(-c2csc(NC(=O)[C@H](C)N3C(=O)C4CC=CCC4C3=O)n2)cc1OC (some centres undefined) | x | x | 5.6 | 13.2 | x
Cc1noc(/C=C/c2ccco2)c1S(=O)(=O)N1CCC(C(=O)N(C)Cc2ccccc2)CC1 | 2.9 | 2.6 | 0.1 | -3.0 | 25.9
CCN1CCN(Cc2ccc(NC(=O)c3cc(NC(=O)c4cc5cccc(OC)c5o4)cc(OC)c3)cc2C(F)(F)F)CC1 | 13.5 | x | 14.4 | 72.8* | 15.2
CC(C)CCOc1ccc(/C=C2\CCn3c2nc2cc(C(=O)O)ccc2c3=O)cc1 | x | 4.3 | 2.4 | -6.0 | 56.3*
O=C(Cc1cc(=O)[nH]c(SCc2ccccc2F)n1)NCCc1ccc(Cl)cc1 | x | x | x | -8.0 | x
O=c1cccnn1CCNS(=O)(=O)c1cc(C(F)(F)F)cc(C(F)(F)F)c1 | x | x | x | 38.0* | x
CC(=NNC(=O)c1cc(-c2cccs2)nc2ccccc12)c1ccccn1 | x | x | x | 85.1* | x
Cc1cc(=O)n(Cc2ccccc2)c(O)c1C#N | 2.1 | -3.5 | -7.8 | 12.5 | -14.4
Clc1cccc(C2N(c3ccccc3)CCN2c2ccccc2)c1Cl | x | x | x | -15.0 | x
O=C(O)c1nc[nH]c1C(=O)O | x | x | x | 85.0* | x
Cc1ccc(-n2nc(C)c3c2OC(N)=C(C#N)C3c2ccccc2F)cc1 (centres undefined) | 43.3* | -7.6 | 12.9 | 9.8 | -4.6
Cc1noc(NS(=O)(=O)c2ccc(NC(=O)C(Cl)(Cl)Cl)cc2)c1C | -4.7 | -4.0 | 4.6 | -6.4 | 14.2
O=C(N/N=C/c1ccc(-c2ccccc2[N+](=O)[O-])o1)[C@H]1C[C@@H]1c1ccccc1 | 42.0* | 3.3 | -1.4 | x | 5.1
CC1=C(C#N)c2nc(N)c(C#N)c(C)c2/C1=C\c1ccc(C)cc1 | 33.2* | -3.1 | x | x | 6.4
Nc1nc(CSc2nc3ccccc3s2)nc(N2CCOCC2)n1 | 7.8 | 3.2 | 14.0 | -10.6 | 53.0*
SMILES | RecA splice inh | 3CLpro inhibitor | CCHF vOTU inh | SSB-PriA inh | VHR inh abs
CC1=CC(=O)c2ccccc2C1=O | 14.8 | -4.2 | 11.2 | -2.4 | 8.6
COc1ccc(NN=C(C(N)=O)C2=NC(C)(C)Cc3ccccc32)cc1 | x | x | x | 77.8* | x
Cc1oc(-c2ccc(Cl)cc2)nc1CN1CCCC(C(=O)N2CCN(C(=O)c3ccco3)CC2)C1 (centres undefined) | -0.6 | 3.1 | 9.1 | -6.6 | 52.3*
CSC(=S)N/N=C(/c1ccccc1)c1ccccn1 | x | x | x | 108.0* | x
CCN(CC)CCNC(=O)CSc1c2c(nc3cc(Cl)ccc13)CCCC2 | 35.3* | -0.8 | 2.9 | -0.6 | 14.1
O=[N+]([O-])c1c(C(Cl)Cl)nn(-c2ccccc2)c1N1CCCC1 | 15.7 | 2.2 | 2.7 | 50.4* | 9.6
CC1CCCCN1CCCNC(=O)c1ccc(Br)cc1 (centres undefined) | 2.1 | -4.6 | -3.4 | -4.3 | 57.6*
CCN(CCNC(=O)C1CCCN(Cc2nc(-c3ccc(OC)cc3)oc2C)C1)c1ccccc1 (centres undefined) | 6.9 | 2.7 | -1.5 | 48.2* | 3.6
CN(C)S(=O)(=O)c1cccc(N=C2NN=C(c3ccccc3)CS2)c1 | x | -1.2 | 14.1 | 35.7 | 12.7
C/C(=N\NC(=O)Cc1cc(=O)[nH][nH]1)c1ccc([N+](=O)[O-])cc1 | x | x | 7.9 | x | x
O=C(Nc1nc(-c2ccccn2)cs1)c1cccc(C(=O)Nc2nc(-c3ccccn3)cs2)n1 | x | x | x | 2.0 | x
N#Cc1ccc(C(=O)N2CCC(c3ccccc3)C2)cc1 (centres undefined) | x | x | x | 4.0 | x
O=C(Nc1ccc(C(F)(F)F)cc1[N+](=O)[O-])c1ccccc1 | x | x | x | 67.8 | x
Cc1cccc(Nc2ccc(C(=O)O)cc2[N+](=O)[O-])c1C | 2.4 | 8.8 | -2.3 | 5.9 | 52.6*
O=C(NCC1CCCN1c1ccccc1)c1c[nH]c2ccccc12 (centres undefined) | x | x | x | 53.0* | x
CCOC(=O)Cn1c(=NC(=O)Cc2cccc3ccccc23)sc2cc(S(N)(=O)=O)ccc21 | x | x | x | -5.0 | x
COc1ccc2cccc(NC(=O)c3cc(-c4cccs4)[nH]n3)c2n1 | x | x | x | 1.0 | x
COc1ccccc1NC(=O)c1ccc(NC(=O)CN2CCCC2)cc1 | 1.3 | -1.7 | -19.1 | 46.7* | 21.7
N/C(=N/OC(=O)c1cccc([N+](=O)[O-])c1)c1cccc([N+](=O)[O-])c1 | -7.4 | -0.7 | 11.4 | x | 26.9
Cn1c(-c2ccccn2)nn(CC(=O)c2ccccc2)c1=O | x | x | x | 6.0 | x
O=C(CCN1C(=O)/C(=C/c2ccco2)SC1=S)Nc1ccc(C(=O)O)c(O)c1 | 26.8 | -2.5 | 14.0 | 5.5 | -6.7
O=C(NCCN1CCN(C(=O)c2cc3ccccc3oc2=O)CC1)c1cc2ccccc2oc1=O | -2.3 | 5.1 | -2.1 | 94.2* | 23.7
COc1ccc(OCC(O)COc2ccc(C(=O)O)cc2)cc1 (centres undefined) | -1.5 | 0.3 | -3.5 | -17.0 | 50.8*
CCc1cc(=O)[nH]c(-n2nc(C)cc2N)n1 | x | x | x | 93.0* | x
COc1ccc(N(C(=O)c2cnccn2)C(C(=O)NC2CCCCC2)c2ccc(Cl)cc2)cc1 (centres undefined) | 0.8 | 0.3 | 6.7 | -9.8 | x
SMILES | RecA splice inh | 3CLpro inhibitor | CCHF vOTU inh | SSB-PriA inh | VHR inh abs
COc1ccc(-c2[nH]nc3c2C(c2ccc(OC(=O)N4CCOCC4)cc2)C(C#N)=C(N)O3)cc1 (centres undefined) | x | -6.0 | 0.7 | 19.6 | -9.6
Cc1cccc(NC(=O)NCc2ccc3c(c2)cc(C)n3C)c1 | 5.0 | 4.5 | 6.8 | 45.9* | 23.6
O=C(NCCC1CCCCN1S(=O)(=O)c1ccc(Cl)cc1)C(=O)NCc1cccs1 (centres undefined) | x | x | x | -12.0 | x
CCC(=O)Oc1ccc(C2NC(=O)c3ccccc3O2)cc1OC (centres undefined) | 5.1 | 0.3 | -3.6 | -4.5 | 59.7*
Cc1ccc(-n2c(-c3ccncc3)n[nH]c2=S)cc1 | -5.5 | -3.5 | 5.2 | -7.6 | 29.1
Cc1ccc(-n2ncc3c(C)nnc(SCC(=O)NCc4ccc5c(c4)OCO5)c32)cc1C | x | x | x | -3.0 | x
O=C(Nc1nc(-c2ccccn2)cs1)c1cc(Cl)ccn1 | x | x | x | 99.0* | x
